Experimental data reported in PubChem BioAssay (Tox21).
Inconclusive results are not listed. Where a call stands in place of a potency, no number is given. Unmarked numbers belong to inactive results. Activity calls are given as the source filed them. Calls come from the whole dose curve; as a rule, active = well fitted cell-killing curve with a large enough effect in the repeat runs; inconclusive = weak or mixed curves, or effect the other way; inactive = flat fitted curve, though single readings scatter.

Columns and labels:
[1] = cAMP Responsive Elements (CRE) small molecule antagonists, cell-based qHTS assay: qHTS cell viability counter screen (AID 2060913); note: nearly all actives have a fitted effect of over 40% in size
Procedure, shortened: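 CRE-bla HEK293T cells were seeded in assay medium with 10% dialyzed FBS, incubated 18 hrs at 37 C, then exposed to compounds plus 0.25 uM final NKH477 for 3 hrs. Viability was read by CellTiter-Glo luminescence after 30 min, in the same wells.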

[2] = cAMP Responsive Elements (CRE) small molecule agonists, cell-based qHTS assay: qHTS cell viability counter screen (AID 2060914);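 note: viability read after 3 h of compound exposure; nearly all actives have a fitted effect of over 50% in size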
Procedure, shortened: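 CRE-bla HEK 293T cells, plated 18 h at 37 °C, were exposed to compounds for 3 h at 37 °C/5% CO2. Viability was then measured in the same wells by CellTiter-Glo luminescence after 30 min at room temperature.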

Compound | Potency [1] | Potency [2] | viability change, negative = cytotoxic [1] | activity change, negative = cytotoxicity [2]
N[C@@H](Cc1cc(I)c(O)c(I)c1)C(=O)O | inactive | inactive | – | –
Nc1cc(=O)[nH]c(N)n1 | inactive | inactive | – | –
NC(=O)N/N=C/c1ccc([N+](=O)[O-])o1 | inactive | inactive | – | –
CC(C)n1c(/C=C/[C@@H](O)C[C@@H](O)CC(=O)O)c(-c2ccc(F)cc2)c2ccccc21 | inactive | inactive | – | –
COCc1ccc(COC)cc1 | inactive | inactive | – | –
Clc1cccc(Cl)c1NC1=NCCN1 | inactive | inactive | – | –
CC(=O)CC(=O)c1ccccc1 | inactive | inactive | – | –
c1ccc2cc3c(ccc4ccccc43)cc2c1 | inactive | inactive | – | –
CCC(=O)O | inactive | inactive | – | –
C[C@@H]1CCC[C@H](C)N1CCCC(O)(c1ccccc1)c1ccccn1 (stereo not given in full) | inactive | inactive | – | –
O=C1CCCCCN1 | inactive | inactive | – | –
c1cc(C(c2ccc(OCC3CO3)cc2)c2ccc(OCC3CO3)cc2)ccc1OCC1CO1 (stereo not given) | inactive | inactive | – | –
CCCCC(CC)COP(=O)(OCC(CC)CCCC)OCC(CC)CCCC (stereo not given) | inactive | inactive | – | –
Nc1nc(Cl)nc2c1ncn2[C@@H]1O[C@H](CO)[C@@H](O)[C@@H]1F | inactive | inactive | – | –
Cc1c(C(C)C)c(=O)n(-c2ccccc2)n1C | inactive | inactive | – | –
CC(=O)Nc1cccc(C)c1 | inactive | inactive | – | –
O=[N+]([O-])c1ccccc1CCO | inactive | inactive | – | –
O=C1CCC(=O)N1 | inactive | inactive | – | –
CC(=O)c1cc2ccccc2s1 | inactive | inactive | – | –
CCCCN(C)C | inactive | inactive | – | –
OCCCc1ccccc1 | inactive | inactive | – | –
O=C(O)c1ccc(CO)o1 | inactive | inactive | – | –
C=CCCCCCCCCCCC | – | – | -1.65% [at 8.39 µM] | -4.53% [at 8.39 µM]
O=C1OC(=O)C2C3C=CC(C3)C12 (stereo not given) | inactive | inactive | – | –

Compound | Potency [1] | Potency [2] | viability change, negative = cytotoxic [1] | activity change, negative = cytotoxicity [2]
N#CCCOCCC#N | inactive | inactive | – | –
COc1c(C)c2c(c(O)c1C/C=C(\C)CCC(=O)O)C(=O)OC2 | inactive | inactive | – | –
C=C(C)[C@@H]1CCC2=CCC[C@@H](C)[C@]2(C)C1 | inactive | inactive | – | –
O=Cc1ccc(F)cc1 | inactive | inactive | – | –
CCCCCCCCC(CO)CCCCCC (stereo not given) | inactive | inactive | – | –
CN1CCN(c2c(F)cc3c(=O)c(C(=O)O)cn4c3c2OCN4C)CC1 | – | – | 3.45% [at 18.9 µM] | 10.7% [at 18.9 µM]
COP(=O)(O)OP(=O)(O)OC | inactive | inactive | – | –
CCOc1ccc(NC(C)=O)cc1N | inactive | inactive | – | –
Cc1cc(C)c(O)c(C)c1 | inactive | inactive | – | –
O=C1OC(=O)c2cc(Oc3ccc4c(c3)C(=O)OC4=O)ccc21 | inactive | inactive | – | –
FC1(F)C(F)(F)C(F)(F)C2(F)C(F)(C1(F)F)C(F)(F)C(F)(F)C1(F)C(F)(F)C(F)(F)C(F)(F)C(F)(F)C12F (stereo not given) | inactive | inactive | – | –
Cc1ccc(O)cn1 | inactive | inactive | – | –
COc1ccc(C(Cl)=C(c2ccc(OC)cc2)c2ccc(OC)cc2)cc1 | inactive | inactive | – | –
CC#C[C@]1(O)CC[C@H]2[C@@H]3CCC4=CC(=O)CCC4=C3[C@@H](c3ccc(N(C)C)cc3)C[C@@]21C | inactive | inactive | – | –
C[C@@]12CCC[C@H]1[C@@H]1CC[C@H]3C[C@@H](O)CC[C@]3(C)[C@H]1CC2 | inactive | inactive | – | –
C=C(C)C(=O)OCC1CCCO1 (stereo not given) | inactive | inactive | – | –
CCC(Cc1ccccc1)(C(=O)c1ccc(N2CCOCC2)cc1)N(C)C (stereo not given) | inactive | inactive | – | –
Nc1ccc(S(=O)(=O)Nc2ccccc2)cc1 | inactive | inactive | – | –
CCCCC1C(=O)N(c2ccccc2)N(c2ccccc2)C1=O | inactive | inactive | – | –
CO[Si](C)(OC)c1ccccc1 | inactive | inactive | – | –
CCC(C)=O | inactive | inactive | – | –
Cc1ccc(C(=O)c2ccc(CC(=O)O)n2C)cc1 | inactive | inactive | – | –
CC1=CC(=O)CC(C)(C)C1=O | inactive | inactive | – | –
C[C@H]1C[C@@H]2[C@H]([C@@H](O)C[C@@]3(C)[C@H]2CC[C@]3(O)C(=O)CO)[C@@]2(C)C=CC(=O)C=C12 | inactive | inactive | – | –

Compound | Potency [1] | Potency [2] | viability change, negative = cytotoxic [1] | activity change, negative = cytotoxicity [2]
O=C1OCCO1 | inactive | inactive | – | –
COC(=O)C(C)=O | inactive | inactive | – | –
COC(=O)c1ccc([N+](=O)[O-])cc1 | inactive | inactive | – | –
CC(=O)CC(N)=O | inactive | inactive | – | –
O=C(O)c1ccccc1Cl | inactive | inactive | – | –
O=c1[nH]cccc1O | inactive | inactive | – | –
CCC(CO)CO | inactive | inactive | – | –
CC(=O)Nc1ccccc1C | inactive | inactive | – | –
Nc1ccc(Oc2ccc(N)c(N)c2)cc1 | inactive | inactive | – | –
CC1=C(C=O)C(C)(C)CC=C1 | inactive | inactive | – | –
O=C(C(=O)c1ccco1)c1ccco1 | inactive | inactive | – | –
CCCCCCCC/C=C\CCCCCCCC(=O)OCCO | inactive | inactive | – | –
COC(C)(C)CCCC(C)CC=O (stereo not given) | inactive | inactive | – | –
CCCCCCCCCCCCCCCCOP(=O)([O-])OCC[N+](C)(C)C | inactive | inactive | – | –
CC(C)CCCCCCCCCCCCCCC(=O)O | inactive | inactive | – | –
O=S1(=O)OC(c2ccc(O)cc2)(c2ccc(O)cc2)c2ccccc21 | inactive | inactive | – | –
C=C(C)CC(C)(C)C | inactive | inactive | – | –
Nc1ccc(S(=O)(=O)c2ccc(N)cc2)cc1 | inactive | inactive | – | –
O=[N+]([O-])c1ccc(Nc2ccc(Nc3ccccc3)c(S(=O)(=O)O)c2)c([N+](=O)[O-])c1 | inactive | inactive | – | –
O=C(/N=N/C(=O)OCc1ccccc1)OCc1ccccc1 | inactive | inactive | – | –
CC(=O)[O][Al][O]C(C)=O | inactive | inactive | – | –
CCCCCCCCCCO[C@@H]1O[C@H](CO)[C@@H](O)[C@H](O)[C@H]1O | inactive | inactive | – | –
CCCCCCCCCCOS(=O)(=O)O | inactive | inactive | – | –
CN1C(=O)c2ccccc2C1=O | inactive | inactive | – | –

Compound | Potency [1] | Potency [2] | viability change, negative = cytotoxic [1] | activity change, negative = cytotoxicity [2]
CC(C)(C)NCC(O)COc1ccccc1OCC1CCCO1 (stereo not given) | inactive | inactive | – | –
Nc1ccc(S(=O)(=O)Nc2cnc3ccccc3n2)cc1 | inactive | inactive | – | –
CCO[Si](CC(C)C)(OCC)OCC | inactive | inactive | – | –
OCCOCCOCCOCCOCCO | inactive | inactive | – | –
Cc1occc(=O)c1OC(=O)C(C)C | inactive | inactive | – | –
C#CC(O)C(CC)CCCC (stereo not given) | inactive | inactive | – | –
O=c1c(O)c(O)c1=O | inactive | inactive | – | –
C[C@H]1C[C@H]2[C@@H]3CCC4=CC(=O)C=C[C@]4(C)[C@@]3(F)[C@@H](O)C[C@]2(C)[C@@]1(O)C(=O)COP(=O)(O)O | inactive | inactive | – | –
Oc1ccc(Sc2ccc(O)cc2)cc1 | inactive | inactive | – | –
CCCCC(CC)COC(=O)CCCCC(=O)OCc1ccccc1 (stereo not given) | inactive | inactive | – | –
O=[N+]([O-])c1ccc(Cl)cc1Cl | inactive | inactive | – | –
Nc1ccnc(=O)[nH]1 | inactive | inactive | – | –
O=S(=O)(O)c1cccc(S(=O)(=O)O)c1 | inactive | inactive | – | –
Cc1nnc(C(=O)NC(C)(C)c2nc(C(=O)NCc3ccc(F)cc3)c(O)c(=O)n2C)o1 | inactive | inactive | – | –
CCCCCCCCCC=O | inactive | inactive | – | –
CC1(C)O[C@@H]2C[C@H]3[C@@H]4CCC5=CC(=O)C=C[C@]5(C)[C@H]4[C@@H](O)C[C@]3(C)[C@]2(C(=O)CO)O1 | inactive | inactive | – | –
CCCCCCCCOS(=O)(=O)O | inactive | inactive | – | –
O=C(CCN1CCC(c2ccccc2)C1)c1ccc2c(c1)OCCO2 (stereo not given) | inactive | inactive | – | –
C=CCOC(=O)CCC1CCCCC1 | inactive | inactive | – | –
C[n+]1ccccc1/C=N/O | inactive | inactive | – | –
CC1(C)[C@@H]2CC[C@@]1(C)C(=O)C2 | inactive | inactive | – | –
CC(C)OB(OC(C)C)OC(C)C | inactive | inactive | – | –
OC(CCl)CCl | inactive | inactive | – | –
COc1ccccc1NC(=O)CC(C)=O | inactive | inactive | – | –

Compound | Potency [1] | Potency [2] | viability change, negative = cytotoxic [1] | activity change, negative = cytotoxicity [2]
C(/C=C/C=C/Nc1ccccc1)=Nc1ccccc1 | inactive | inactive | – | –
CCOCCn1c(N2CCCN(C)CC2)nc2ccccc21 | inactive | inactive | – | –
Cn1c(NCCN(CCO)CCCc2ccc([N+](=O)[O-])cc2)cc(=O)n(C)c1=O | inactive | inactive | – | –
CCOc1ccc2nc(N)sc2c1 | inactive | inactive | – | –
COC(=O)CSc1cc(N=c2sc(=O)n3n2CCCC3)c(F)cc1Cl | inactive | inactive | – | –
CN(C)CCCN(C)C | – | – | 8.18% [at 8.39 µM] | -2.69% [at 8.39 µM]
COC(=O)c1ccccc1C(=O)c1ccc(OCCN2CCCCC2)cc1 | inactive | inactive | – | –
O=C1NC(=O)[C@@H]2CC=CC[C@H]12 | inactive | inactive | – | –
CCC(C)(O)CCC=C(C)C (stereo not given) | inactive | inactive | – | –
Fc1ccc([C@@H]2CCNC[C@H]2COc2ccc3c(c2)OCO3)cc1 | inactive | inactive | – | –
[Ca+2] | inactive | inactive | – | –
CCCCOCCOC(=O)c1cccnc1 | inactive | inactive | – | –
CC(=O)CC(=O)Nc1ccc(C)cc1C | inactive | inactive | – | –
CC(C)(N)C#N | inactive | inactive | – | –
C[C@@H](O)C(=O)O | inactive | inactive | – | –
N[C@@H](CSCCCO)C(=O)O | – | – | 1.17% [at 18.9 µM] | -12.4% [at 18.9 µM]
C[Si](C)=O | – | – | 7.47% [at 8.39 µM] | -0.0708% [at 8.39 µM]
c1ccc(-c2nn[nH]n2)cc1 | inactive | inactive | – | –
COC(=O)c1ccccc1C | inactive | inactive | – | –
C[Si](C)(C)C | inactive | inactive | – | –
CC(COCC(C)OC(=O)c1ccccc1)OC(=O)c1ccccc1 (stereo not given) | inactive | inactive | – | –
COC=O | – | – | -17.9% [at 8.39 µM] | -1.81% [at 8.39 µM]
CCCCCCCCCCCCCCCCC(=O)O | inactive | inactive | – | –
CCNC(=S)NCC | inactive | inactive | – | –
